The source made the active and inactive calls.
Tests used:
[1] = anti-His antibody binders, primary screen, artefact control for SMM control protein annotation, biochemical, small-molecule microarray, 635 nm fluorescence (AID 1128); details: anti-His Alexa647 antibody binding, higher = more signal;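 also: score merges feature fluorescence with signal-to-noise for each printed compound spot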
[2] = tested on: Human papillomavirus type 1a E7 protein (residues 1-88); assay: HPV1a E7 small-molecule binders, primary screen, biochemical, small-molecule microarray, residues 1-88, 635 nm (AID 1129); details: small-molecule microarray binding, fluorescence 635 nm; higher = more signal
[3] = target: Focal adhesion kinase 1 (Homo sapiens) (UniProt Q05397); assay: small-molecule microarray binders of FAK, primary screen, biochemical, 635/667 nm fluorescence, BSA, DTT (AID 1130); details: PTK2 binding, 635 nm fluorescence, higher = more signal;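 also: composite of spot emission at 667 nm and signal to noise over triplicate slides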
Chain of Focal adhesion kinase 1 (Homo sapiens) (Q05397 whole entry, looked up): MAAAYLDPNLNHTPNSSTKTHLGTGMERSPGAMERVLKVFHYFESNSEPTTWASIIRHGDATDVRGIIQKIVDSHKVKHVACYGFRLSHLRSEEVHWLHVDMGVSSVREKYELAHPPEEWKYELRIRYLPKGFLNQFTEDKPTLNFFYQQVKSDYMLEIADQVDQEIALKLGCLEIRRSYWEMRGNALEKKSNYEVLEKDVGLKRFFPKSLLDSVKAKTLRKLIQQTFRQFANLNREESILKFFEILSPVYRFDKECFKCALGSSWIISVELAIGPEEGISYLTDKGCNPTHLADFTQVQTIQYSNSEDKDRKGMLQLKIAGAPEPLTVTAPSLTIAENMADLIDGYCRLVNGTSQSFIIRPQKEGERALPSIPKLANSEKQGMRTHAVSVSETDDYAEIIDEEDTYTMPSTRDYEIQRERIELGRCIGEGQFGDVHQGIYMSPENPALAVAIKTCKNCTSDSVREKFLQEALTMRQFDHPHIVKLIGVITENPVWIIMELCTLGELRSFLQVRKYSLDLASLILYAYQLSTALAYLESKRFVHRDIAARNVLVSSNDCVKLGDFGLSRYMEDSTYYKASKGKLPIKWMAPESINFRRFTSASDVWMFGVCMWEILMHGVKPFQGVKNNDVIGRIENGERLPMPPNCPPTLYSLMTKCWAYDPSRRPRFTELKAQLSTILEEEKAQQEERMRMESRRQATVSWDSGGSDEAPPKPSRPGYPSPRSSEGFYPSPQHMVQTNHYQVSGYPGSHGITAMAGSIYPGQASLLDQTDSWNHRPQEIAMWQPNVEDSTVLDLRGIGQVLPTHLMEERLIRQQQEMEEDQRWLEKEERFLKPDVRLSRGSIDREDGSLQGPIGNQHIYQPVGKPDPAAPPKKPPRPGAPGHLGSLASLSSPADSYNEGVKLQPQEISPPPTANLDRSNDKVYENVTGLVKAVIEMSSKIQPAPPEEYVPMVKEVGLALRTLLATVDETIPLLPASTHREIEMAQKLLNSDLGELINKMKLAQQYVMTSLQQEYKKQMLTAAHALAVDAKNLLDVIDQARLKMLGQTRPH

[4] = tested on: Fibrinogen (Alexa647-labelled); assay: fibrinogen binders on compound microarrays, profiling panel, artefact control for SMM control-protein annotation, biochemical, small-molecule microarray, 635/667 nm fluorescence (AID 1131); details: fibrinogen-A647 binding fluorescence, higher = more signal;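 also: z-score merges 667 nm fluorescence with per-spot signal-to-noise over triplicate slides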
[5] = target: Follistatin (Homo sapiens) (UniProt P19883); assay: follistatin binders on small-molecule microarrays, primary screen, biochemical, small-molecule microarray, 635/667 nm fluorescence (AID 1132); details: FST binding, 635 nm fluorescence, higher = more signal
Chain of Follistatin (Homo sapiens) (P19883 whole entry, looked up): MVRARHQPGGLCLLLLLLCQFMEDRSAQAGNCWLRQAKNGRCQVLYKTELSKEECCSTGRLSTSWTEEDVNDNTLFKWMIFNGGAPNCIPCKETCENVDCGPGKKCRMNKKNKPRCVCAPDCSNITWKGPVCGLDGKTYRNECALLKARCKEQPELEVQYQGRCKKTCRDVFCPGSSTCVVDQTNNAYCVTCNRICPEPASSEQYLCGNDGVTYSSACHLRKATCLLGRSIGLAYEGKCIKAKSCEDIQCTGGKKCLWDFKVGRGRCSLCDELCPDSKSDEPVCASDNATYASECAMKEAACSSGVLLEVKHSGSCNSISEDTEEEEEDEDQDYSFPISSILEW

[6] = target: Fibroblast growth factor 2 (Homo sapiens) (UniProt P09038); assay: FGF2 binders on small-molecule microarrays, primary screen, biochemical, small-molecule microarray, 635/667 nm fluorescence (AID 1133); details: small-molecule microarray binding, FGF2, fluorescence 635/667; higher = more signal
Chain of Fibroblast growth factor 2 (Homo sapiens) (P09038 whole entry, looked up): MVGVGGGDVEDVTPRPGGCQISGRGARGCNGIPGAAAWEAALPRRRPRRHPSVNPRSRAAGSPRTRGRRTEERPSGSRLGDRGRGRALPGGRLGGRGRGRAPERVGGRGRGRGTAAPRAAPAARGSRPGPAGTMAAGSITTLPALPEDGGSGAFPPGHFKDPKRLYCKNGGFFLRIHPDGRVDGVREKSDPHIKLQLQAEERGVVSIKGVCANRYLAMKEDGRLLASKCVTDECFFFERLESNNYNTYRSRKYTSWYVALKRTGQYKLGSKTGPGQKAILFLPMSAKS

[7] = mitochondrial membrane potential change in A549 cells, profiling panel, cell-based, JC-1 fluorescence, basal, 24 h, 100 nL (AID 1138); details: higher = more signal;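 also: A549 lung adenocarcinoma cells under basal conditions with no added stimulus; test concentration not given here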
Lefty1 = Lefty1 binders on small-molecule microarrays, primary screen, biochemical, small-molecule microarray, 635/667 nm fluorescence (AID 1139); details: small-molecule microarray binding, fluorescence 635/667; higher = more signal
[8] = tested on: wheat germ agglutinin (Triticum aestivum), Alexa647-labelled; assay: wheat germ agglutinin binders on compound microarrays, profiling panel, artefact control for SMM control-protein annotation, biochemical, small-molecule microarray, 635/667 nm fluorescence (AID 1140); details: WGA-A647 binding, 635 nm fluorescence, higher = more signal;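 also: score merges 667 nm feature emission with signal to noise over triplicate slides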
[9] = target: Luciferin 4-monooxygenase (Photinus pyralis) (UniProt P08659); assay: firefly luciferase enzyme inhibitors, primary screen, biochemical, luminescence, purified enzyme, 2006 set (AID 1141); details: SteadyGlo luminescence, 30 min, higher = more signal, called active from +8 up or from −8 down;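 also: cell-free assay with purified firefly luciferase at 100 ng per well in PBS; test concentration not given here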
Chain of Luciferin 4-monooxygenase (Photinus pyralis) (P08659 whole entry, looked up): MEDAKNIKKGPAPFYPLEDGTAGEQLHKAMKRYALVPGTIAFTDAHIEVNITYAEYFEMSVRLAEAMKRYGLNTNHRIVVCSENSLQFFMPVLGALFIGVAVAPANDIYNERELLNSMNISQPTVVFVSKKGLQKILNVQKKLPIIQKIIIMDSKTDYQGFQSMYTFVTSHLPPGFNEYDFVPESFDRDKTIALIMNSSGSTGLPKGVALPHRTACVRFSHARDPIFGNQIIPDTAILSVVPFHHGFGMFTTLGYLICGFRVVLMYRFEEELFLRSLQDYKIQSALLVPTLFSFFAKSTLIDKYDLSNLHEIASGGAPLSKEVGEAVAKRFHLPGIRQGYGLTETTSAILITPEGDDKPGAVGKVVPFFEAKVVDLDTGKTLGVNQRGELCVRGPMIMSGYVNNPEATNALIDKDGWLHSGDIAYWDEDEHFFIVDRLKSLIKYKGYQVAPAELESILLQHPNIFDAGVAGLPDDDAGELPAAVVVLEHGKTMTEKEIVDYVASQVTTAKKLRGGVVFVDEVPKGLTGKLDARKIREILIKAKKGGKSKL

Compound: COc1ccc([C@H]2C[C@H]3C(Br)=C[C@]2(OC)C(=O)[C@]32CO2)cc1
- composite z-score [1]: 1.2
- composite z-score [2]: 0.0022
- composite z-score [3]: -0.458
- composite z-score [4]: -0.278
- composite z-score [5]: 0.276
- composite z-score [6]: 1.2
- z-score [7]: -1.02
- composite z-score (Lefty1): -0.1
- composite z-score [8]: -0.06
- z-score [9]: 0.909 (inactive)

Compound: C[C@H]1COC(=O)[C@H](Cc2ccccc2)NC(=O)[C@@H](C)COC(=O)[C@H](Cc2ccccc2)NC1=O
- composite z-score [1]: 1.46
- composite z-score [2]: 1.12
- composite z-score [3]: 0.327
- composite z-score [4]: 0.194
- composite z-score [5]: 0.593
- composite z-score [6]: 0.635
- z-score [7]: 1.04
- composite z-score (Lefty1): 1.03
- composite z-score [8]: 0.523
- z-score [9]: -0.443 (inactive)

Compound: O=C1C2C=CC(C(O)C(c3ccccc3)c3ccccc3)N(Nc3ccc([N+](=O)[O-])cc3)C2C(=O)N1c1ccccc1 (stereo not given)
- composite z-score [1]: 1.79
- composite z-score [2]: 1.24
- composite z-score [3]: 0.248
- composite z-score [4]: 0.953
- composite z-score [5]: 1.04
- composite z-score [6]: -0.255
- z-score [7]: -0.351
- composite z-score (Lefty1): 0.35
- composite z-score [8]: 1.28
- z-score [9]: 1.66 (inactive)

Compound: O=C1O[C@@H](c2ccccc2)[C@@H](c2ccccc2)N2[C@@H](c3ccc(OCCO)cc3)[C@]3(C(=O)Nc4ccc(C#CCCO)cc43)[C@@H](C(=O)N3CCN(c4ncccn4)CC3)[C@H]12
- composite z-score [1]: 0.468
- composite z-score [2]: 1
- composite z-score [3]: 0.341
- composite z-score [4]: 0.941
- composite z-score [5]: 1.34
- composite z-score [6]: 0.331
- z-score [7]: -0.0856
- composite z-score (Lefty1): 0.635
- composite z-score [8]: 1.2
- z-score [9]: 0.47 (inactive)

Compound: CO[C@H]1COC(=O)[C@@H](C)NC(=O)CC=C[C@@H](C)[C@H](OC)COC(=O)CC=C[C@@H]1C
- composite z-score [1]: -0.31
- composite z-score [2]: -1.46
- composite z-score [3]: 0.223
- composite z-score [4]: -1.07
- composite z-score [5]: 1.34
- composite z-score [6]: 1.63
- z-score [7]: 2.3
- composite z-score (Lefty1): 1.66
- composite z-score [8]: -1.16
- z-score [9]: -1.38 (inactive)

Compound: C=CC[C@]1(C(=O)O)N=C(c2ccc(OCCCO)cc2)O[C@H]1c1ccccc1N=[N+]=[N-]
- composite z-score [1]: 0.258
- composite z-score [2]: -0.171
- composite z-score [3]: 0.0806
- composite z-score [4]: -0.17
- composite z-score [5]: -0.0493
- composite z-score [6]: -0.124
- z-score [7]: 1.28
- composite z-score (Lefty1): -1.09
- composite z-score [8]: 0.0828
- z-score [9]: -12.3 (active)

Compound: N#Cc1ccc(NN2C(C(O)CCc3ccccc3)C=CC3C(=O)N(c4ccccc4)C(=O)C32)cc1 (stereo not given)
- composite z-score [1]: 1.31
- composite z-score [2]: 1.08
- composite z-score [3]: 0.945
- composite z-score [4]: 0.846
- composite z-score [5]: 0.353
- composite z-score [6]: -0.431
- z-score [7]: -0.3
- composite z-score (Lefty1): -0.85
- composite z-score [8]: 1.34
- z-score [9]: -0.98 (inactive)

Compound: CCOC(=O)C[C@H]1[C@H](OC(=O)c2cc3ccccc3oc2=O)[C@@H](NC(=O)C2CCCCC2)c2cc(OCCCO)ccc2N1C(=O)c1ccc2ccccc2n1
- composite z-score [1]: 0.0957
- composite z-score [2]: 0.791
- composite z-score [3]: 2.65
- composite z-score [4]: 0.443
- composite z-score [5]: 1.13
- composite z-score [6]: 0.324
- z-score [7]: 0.539
- composite z-score (Lefty1): 0.522
- composite z-score [8]: 0.755
- z-score [9]: 0.777 (inactive)

— PubChem BioAssay
